Source: PubChem (National Center for Advancing Translational Sciences (NCATS))
Rows were chosen to be rich in hits. Some 9.4% of all compounds tested hit in one or more screens of this group.
IMPase Li inh = IMPase inhibition in cells with lithium potentiation | 0.35% of 210,000 active | CHO-M1 cells, IP1 TR-FRET (IP-One), carbachol + lithium | Potency, µM (highest dose often 59.4 µM), inactives show at the highest dose activity, negative = IMPase inhibition, actives largely listed as inhibitors;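 note: IP1 builds up when IMPase is blocked and the TR-FRET signal falls; potency is the fitted concentration of half-maximal effect; plate controls were basal vehicle for no effect and high inhibitor control for full effect; nearly all actives have a fitted effect of over 50% in size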
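IP1 accumulation measured by competitive TR-FRET in lysed CHO-M1 cells after 30 min compound exposure at 37C, with a small lithium addition to potentiate weak responses. Hill-equation AC50 from ratio and donor-channel data.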
HTT aggregate = mutant huntingtin aggregation inhibition | PC12 HttQ103-GFP aggregates, Acumen cytometry, 40 h | Potency, µM (titrated, usually from 46.1 µM), for inactives: at the highest dose activity change, negative = inhibition, hits mostly inhibitors | 1.1% of 220,000 active | AID 1688; note: potency is the fitted concentration of half-maximal effect; % is set by controls: 0 for no effect and ±100 for the full control effect; nearly all actives have a fitted effect of over 60% in size
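PC12/HTTQ103-GFP, ecdysone-inducible; teb 100 nM; cpd qHTS titration; GFP aggregates read on laser cytometer, Ex 488/Em 500-530 nm.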
HTT ATP protect = Huntington cell model cytoprotection by ATP luminescence; 0.14% of 230,000 active; PC12 HTT-Q103 induced, cytoprotection, ATP luminescence, 40 h; Potency, µM (doses to about 56.4 µM), for inactives: cytoprotection (ATP increase), most hits filed as activators; note: potency is the fitted concentration of half-maximal effect; % of control where 0% means no effect; nearly all actives have a fitted effect of over 45% in size
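Stable PC12 Q103-GFP cells in serum-supplemented, phenol red-free DMEM; induction by tebufenozide at 100 nM final; compound dose series; cell viability quantified luminescently from ATP.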
HPGD inh = blocks human HPGD enzyme activity; AID 894; Potency, µM, for the others: at the highest dose activity change, negative = inhibition, most hits filed as inhibitors; P15428; 4.3% of 150,000 active; purified HPGD, NADH fluorescence kinetic, PGE2 substrate; active = well fitted inhibition curve with a large enough effect, not every such curve was filed as active; inconclusive = small, poorly fitted or top-dose-only effect, or another doubt; inactive = no such curve, though single readings can be large or run the other way; note: potency is the fitted concentration of half-maximal effect; % is set by controls: 0 for no effect and ±100 for the full control effect
Target sequence (P15428 whole entry, looked up): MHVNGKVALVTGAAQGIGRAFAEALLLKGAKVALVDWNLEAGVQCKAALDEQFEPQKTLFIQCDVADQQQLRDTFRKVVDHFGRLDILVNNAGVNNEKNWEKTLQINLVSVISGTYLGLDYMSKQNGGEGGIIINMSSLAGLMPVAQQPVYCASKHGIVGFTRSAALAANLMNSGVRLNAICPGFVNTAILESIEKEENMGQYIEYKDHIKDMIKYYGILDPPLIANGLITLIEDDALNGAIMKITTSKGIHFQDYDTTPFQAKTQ
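NADH formation kinetics: reaction with 30 uM PGE2 and 1 mM NAD+ (final), 20 nM enzyme, Tris-HCl pH 8 with Tween 20, after 15 min compound preincubation at room temperature. Fluorescence change, last versus first of five reads.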
IMPase inh = cell-permeable inhibitors of inositol monophosphatase (IMPase). CHO-M1 cells, IP1 accumulation, HTRF TR-FRET ratio. P97697. AID 901. 120,000 tested, under 10 active. inhibition (IP1 accumulation), % at 46.1 µM; active = well fitted curve in the direction sought with a large enough effect in the signal ratio, not every such curve was filed as active; inconclusive = small, poorly fitted or top-dose-only effect, or a change in a side signal; inactive = no such curve, though single readings can be large or run the other way; the % refers to the signal ratio;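 note: cells stimulated with carbachol in lithium chloride buffer; plate controls were DMSO basal wells for no effect and reference inhibitor wells for full effect; higher means more IMPase inhibition seen as more IP1 and lower FRET ratio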
Target sequence (P97697 whole entry, looked up): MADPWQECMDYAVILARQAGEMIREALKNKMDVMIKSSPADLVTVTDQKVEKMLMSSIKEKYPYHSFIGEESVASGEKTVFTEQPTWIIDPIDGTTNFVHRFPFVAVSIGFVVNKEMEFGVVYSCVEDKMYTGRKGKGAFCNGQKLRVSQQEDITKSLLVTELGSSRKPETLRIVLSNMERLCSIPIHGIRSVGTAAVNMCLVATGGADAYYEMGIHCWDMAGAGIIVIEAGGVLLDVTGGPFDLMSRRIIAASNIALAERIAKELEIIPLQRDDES
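In this qHTS, compounds (final up to 46 uM) act on CHO-M1 cells that are then activated through the M1 receptor with carbachol, in pH 7.4 buffer containing 50 mM LiCl, for 30 min. IP1 accumulation is quantified by the IP-One immunoassay.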
ALDH1A1 inh = inhibitors of human aldehyde dehydrogenase 1A1; Purified ALDH1A1, NADH fluorescence, propionaldehyde substrate; 7.3% of 220,000 active; P00352; Potency, µM (doses to about 75.3 µM), without a hit: at the highest dose activity, negative = inhibition, most hits filed as inhibitors; active = well fitted inhibition curve with a large enough effect, not every such curve was filed as active; inconclusive = small, poorly fitted or top-dose-only effect, or another doubt; inactive = no such curve, though single readings can be large or run the other way;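 note: potency is the fitted concentration of half-maximal effect; plate controls were no enzyme wells and a reference inhibitor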
Active calls of the source: *; ? = inconclusive; · = no result shown; ! = not confirmed by another sample; [ ] = another dose, or the depositor's remark. Unless noted, calls come from the whole dose curve; as a rule, active = well fitted curve in the direction sought with a large enough effect; inconclusive = small, poorly fitted or top-dose-only effect, or another doubt; inactive = no such curve, though single readings can be large; an effect the other way counts as inactive or inconclusive.

SMILES | IMPase Li inh | HTT aggregate | HTT ATP protect | HPGD inh | IMPase inh | ALDH1A1 inh
N#Cc1cccc(NC(=O)N2CC[C@@]3(CCCN(C(=O)c4ccco4)C3)C2)c1 | 1% | · | 2% | -1% | · | ?
Cn1c(=O)c2c(nc(CN3CCN(C(=O)c4ccco4)CC3)n2CCc2ccccc2)n(C)c1=O | -7%[38.3 µM] | 9% | -11% | -10% | 9 | 13µM*
COCCNc1ncnc2ccc(-c3ccc(N(C)C)cc3)cc12 | 6% | · | -55% | · | · | ?
COc1ccc(-c2coc3cc(O)ccc3c2=O)c(O)c1O | 12% | · | -29% | 7.1µM* | · | 8.9µM*
CCN1C(=O)[C@H]2[C@H]3[C@H](O)[C@H](O)C/C(=N/NC(=O)OCc4ccccc4)[C@H]3CC[C@@H]2C1=O | · | · | -11%[10 µM] | · | · | -7%[13.5 µM]
CC(=O)NCCNc1cc(-c2ccccc2C)ncn1 | 0% | · | -7% | · | · | 10%
Cc1cccc(C(=O)n2c(=S)nc3ccccn32)c1 | 12%[38.3 µM] | 11% | -44%[10 µM] | 22µM* | -8 | 10µM*
C=Cc1ccc([C@H]2N[C@@H](C(=O)O)CC[C@@H]2C)cc1 | · | · | -9%[10 µM] | · | · | 13%[13.5 µM]
CC(=O)N1CC[n+]2c(-c3ccc(Cl)cc3)csc21 | 7% | 29% | · | 18µM* | · | ?
CCN1CCc2c(sc(NC(=O)c3ccc(S(=O)(=O)N4CCOCC4)cc3)c2C(N)=O)C1 | 21%[38.3 µM] | -4% | 14% | -14% | 9 | 40µM*
Cc1occc1-c1nnc(SCC(=O)Nc2ccccc2)n1CCc1ccccc1 | 2%[38.3 µM] | -12% | -11%[10 µM] | -2% | 0 | 4%
COc1ccc(-n2cccc2C=O)cc1 | 4% | 4% | 23%[10 µM] | -11% | · | 11µM*
O=C(NC(=S)Nc1ccc(N2CCOCC2)c(Cl)c1)c1sc2ccccc2c1Cl | -7% | 8% | -20%[1.9 µM] | -22% | 5 | 3.5µM*
Cc1ccc(NC(=O)CSc2nnc(C)s2)c(C)c1 | · | · | · | · | -5 | ·
CN(Cc1ccccc1)C(=O)CCCn1c(=O)[nH]c2cc(Cl)ccc2c1=O | 11%[38.3 µM] | 5%[9.22 µM] | 14% | 25µM* | -2 | -8%
COc1cc2ccc([C@H](C)NCC#N)cc2cc1OC | 6% | · | 3%[10 µM] | -9% | · | -4%[13.5 µM]
Nc1ccc(N(S(=O)(=O)c2ccccc2)S(=O)(=O)c2ccccc2)c(Cl)c1 | 1% | · | 6%[10 µM] | -1% | · | -12%[13.5 µM]
O/N=C1\CCCC\C1=C/c1ccccc1 | 15% | 0% | · | 4.5µM* | · | -2%
CC(=O)OCCCNc1cc(Sc2nc3ccccc3s2)c2nonc2c1[N+](=O)[O-] | 22% | 2% | -31%[10 µM] | 2.5µM* | -1 | 11µM*
CC1CCc2c(C(=O)NCc3ccco3)csc2C1 (stereo not drawn) | · | -5%[9.22 µM] | 4%[10 µM] | · | · | ·
C=CCn1c(SCc2nc3sc(C(=O)O)c(C)c3c(=O)[nH]2)nnc1-c1ccc(C(C)(C)C)cc1 | · | 0%[9.22 µM] | 1%[10 µM] | · | · | 20µM*
COc1cc(SC#N)ccc1N=Cc1c(C)[nH]n(-c2ccc(C)cc2C)c1=O | 8%[38.3 µM] | ? | ? | 8.9µM* | 15 | 0.71µM*
Cc1ccc(S(=O)(=O)C/N=C(/NC(=S)N(c2ccccc2)c2ccccc2)c2ccccc2)cc1 | 40%[38.3 µM] | 11% | -13% | 32µM* | 4 | 14µM*
O=C(N1CCCCC1)N1CCN(C(=O)N(c2ccccc2)c2ccccc2)CC1 | 19%[38.3 µM] | -13% | 9% | -1% | 0 | 11µM*
Cc1ccc(S(=O)(=O)n2c3ccccc3c3nnc(C(=O)c4ccccc4)nc32)cc1 | · | · | -7%[10 µM] | · | · | -7%[13.5 µM]
SMILES | IMPase Li inh | HTT aggregate | HTT ATP protect | HPGD inh | IMPase inh | ALDH1A1 inh
COC(=O)c1ccccc1NC(=O)CNc1cc(Cl)ccc1N1CCOCC1 | 16%[38.3 µM] | 32% | 2%[10 µM] | -24% | 7 | 32µM*
COc1ccc2nc(S(=O)Cc3ncc(C)c(OC)c3C)[nH]c2c1 (stereo not drawn) | 8% | ? | ? | 28µM* | 1[20.6 µM] | -2%[20.9 µM]
O=[N+]([O-])c1cc(S(=O)(=O)N2CCCC2)ccc1N/N=C/c1cccnc1 | 1% | 4% | -4%[10 µM] | -4% | · | 4%
CC1(C)CCC[C@@]2(C)C1CC[C@@](C)(O)[C@@H]2CC[C@@](C)(O)C1CO1 (stereo partly drawn) | 6% | · | -1% | -5% | · | ?
Cc1cc(C)c2nc(N3CCC(C(=O)N4CCN(C(=O)c5ccco5)CC4)CC3)sc2c1 | 30%[38.3 µM] | -15% | -5% | -14% | 4 | 13µM*
CCOC(=O)CSc1nc2ccc(NC(=O)CSc3nnnn3Cc3ccccc3)cc2s1 | 14% | ? | 1%[1.9 µM] | -11% | 0 | 14µM*
CN(C)C(=O)C1CCN(Cc2c[nH]c3ccccc23)CC1 | 7% | · | 3%[10 µM] | 0% | · | 14%[13.5 µM]
Cc1ccc(C)c(NC(=O)Cn2cc(C(=O)c3cccs3)c3ccccc32)c1 | · | · | · | · | -8 | ·
CC(/C=C/C(=O)NO)=C\[C@@H](C)C(=O)c1ccc(N(C)C)cc1 | 23% | · | -175% | -22% | · | 28µM*!
CCOc1ccc2nc(NC(=O)CS(=O)(=O)c3ccc(C)cc3)sc2c1 | 28%[38.3 µM] | -14% | -28% | -17% | 3 | 25µM*
CC1CCN(C(=O)/C(=C/c2ccccc2Cl)c2ccccc2)CC1 | 26%[38.3 µM] | -31% | -9% | 11µM* | -7 | ?
CCN(CC)CC(=O)NCc1cc(-c2ccc(OC)cc2)no1 | 5%[38.3 µM] | 0% | 11% | 1.3µM* | 2 | -12%
